Source: PubChem (National Center for Advancing Translational Sciences (NCATS))
HP1b binding inh = blocks HP1-beta chromodomain binding to methylated histone tails. AlphaScreen HP1-beta / biotin-H3K9me3 peptide binding. Potency, µM (series often up to 114 µM), without a hit: top-dose activity change, negative = inhibition, most hits filed as inhibitors. 390,000 tested, 0.56% active. AID 540317; note: potency is the fitted concentration of half-maximal effect; nearly all actives have a fitted effect of over 70% in size
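Compound inhibition of the preformed complex between 50 nM HP1-beta and 50 nM biotinylated H3K9me3 peptide was read by AlphaScreen. Buffer was PBS pH 7.4 with 0.01% Tween-20. Incubations ran 30 min at room temperature, with 10 ug/mL donor/acceptor beads.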
JMJD2A Tudor = JMJD2A Tudor domain (human) inhibition; O75164; AlphaScreen JMJD2A-Tudor / H3K4me3 peptide binding; Potency, µM (top dose mostly 114 µM), for inactives: at the highest dose activity change, negative = inhibition, most hits filed as inhibitors; 390,000 tested, 4.4% active; AID 504339; note: potency is the fitted concentration of half-maximal effect; % is set by controls: 0 for no effect and ±100 for the full control effect; nearly all actives have a fitted effect of over 50% in size
G9a inh = G9a (human) methyltransferase inhibition; Q96KQ7; G9a H3K9 monomethylation, AlphaScreen, 2 h; Potency, µM (highest dose often 102 µM), for the others: at the top dose activity, negative = inhibition, hits mostly inhibitors; 350,000 tested, 8.8% active; AID 504332; note: potency is the fitted concentration of half-maximal effect; % is set by controls: 0 for no effect and ±100 for the full control effect; nearly all actives have a fitted effect of over 75% in size
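Compounds were preincubated with 20 nM G9a for 15 min, after which biotinylated H3K9 peptide (500 nM) and SAM (20 uM) started a 2 h room-temperature reaction. Monomethylated product was quantified by antibody-based AlphaScreen chemiluminescence.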
PI5P4K alpha inh = PI5P4K alpha (human) kinase inhibition; AID 652105; max response, %; PI5P4Kalpha enzyme, ADP-Glo luminescence, 60 min; stronger effect = lower value; 330,000 tested, 1.2% active; P48426; active = max response of -50% or lower; inconclusive = between -30% and -50%; inactive = -30% or higher; note: value at the top dose of about 77 µM; % is set by controls: 0 for no effect and ±100 for the full control effect
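Quantitative HTS of the MLSMR library against PI5P4Kalpha with substrate. ATP added last at 5 microM final; room temperature, 60 minutes. Remaining ATP depleted, ADP converted and read as luminescence.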
BAZ2B block = blocks human BAZ2B. Q9UIF8. AlphaScreen BAZ2B-H3K14Ac peptide displacement. Potency, µM (doses to about 114 µM), for the others: top-dose activity change, negative = inhibition, hits mostly inhibitors. 360,000 tested, 4.4% active. AID 504333; note: potency is the fitted concentration of half-maximal effect; % is set by controls: 0 for no effect and ±100 for the full control effect; nearly all actives have a fitted effect of over 60% in size
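Inhibition is scored as reduced AlphaScreen emission. The BAZ2B/b-H3(5-23)K14Ac complex (50 nM each) in PBS pH 7.4, 0.01% Tween-20 meets compound (up to 110 uM) for 30 min at RT before bead addition.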
L3MBTL1 block = L3MBTL1 (human) inhibition; Q9Y468; AlphaScreen L3MBTL1–H3K9me1 peptide binding; Potency, µM (doses to about 57.1 µM), for inactives: at the top dose activity, negative = inhibition, most hits filed as inhibitors; 230,000 tested, 0.66% active; note: potency is the fitted concentration of half-maximal effect; % is set by controls: 0 for no effect and ±100 for the full control effect; nearly all actives have a fitted effect of over 60% in size
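AlphaScreen proximity signal between nickel-chelate acceptor and streptavidin donor beads (final 10 ug/mL) reports binding of 50 nM L3MBTL1 to 75 nM biotin-H3 K9me1 peptide; complex incubated with compounds 30 min at room temperature; cefsulodin titration as control.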
An asterisk follows results filed as active; [ ] = another dose, or the depositor's remark. This is a sample that favours compounds with a hit; in the whole collection about 11% have one here. Unless noted, calls come from the whole dose curve; as a rule, active = well fitted inhibition curve with a large enough effect; inconclusive = small, poorly fitted or top-dose-only effect; inactive = no such curve, though single readings can be large or run the other way.

What do the screens show for `O=C(N=C1SCC(=O)N1c1ccccc1Cl)c1ccco1`?
HP1b binding inh: 36%; JMJD2A Tudor: -24%; G9a inh: 50µM*; BAZ2B block: -4%; L3MBTL1 block: -18%

What do the screens show for `CCC(CO)Oc1cc(NC(=O)c2ccc(F)cc2)c2ncn(C(C)C)c2c1` (centres undefined)?
HP1b binding inh: 4%; JMJD2A Tudor: 50µM*; G9a inh: 7%[0.501 µM]; PI5P4K alpha inh: -6; BAZ2B block: -1%; L3MBTL1 block: -6%

What do the screens show for `CC1(C)CC(c2nc(-c3ccc([N+](=O)[O-])cc3)cs2)CCO1` (centres undefined)?
HP1b binding inh: 7%; JMJD2A Tudor: -14%[57.1 µM]; G9a inh: 50µM*; PI5P4K alpha inh: -7; BAZ2B block: inconclusive

Results for CCc1ccc(Nc2ccc(S(=O)(=O)N3CCOCC3)cc2[N+](=O)[O-])cc1 ?
HP1b binding inh: inconclusive; JMJD2A Tudor: 11µM*; G9a inh: 28µM*; PI5P4K alpha inh: -2; BAZ2B block: 11µM*; L3MBTL1 block: inconclusive

What do the screens show for `C=CC[C@@H]1[C@H](O)CC[C@@]2(C)[C@H]1CC[C@@H]1[C@@H]2CC[C@]2(C)C([C@H](C)CCCC(C)C)CC[C@@H]12` (some centres undefined)?
G9a inh: 38%[59 µM]

Results for CCC(CC)C(=O)Nc1cccc(-c2nc3ncccn3c2C)c1 ?
HP1b binding inh: 29%[57 µM]; JMJD2A Tudor: -21%; G9a inh: -3%[59 µM]; BAZ2B block: 6%

Results for Cc1ccn(CC(=O)N2CCCC(N3CCN(Cc4ccc5c(c4)OCO5)CC3)C2)n1 (centres undefined) ?
HP1b binding inh: 16%; JMJD2A Tudor: -3%; G9a inh: inconclusive; PI5P4K alpha inh: 2; BAZ2B block: -9%

How did Cc1ccc2cccnc2c1N do in these assays?
HP1b binding inh: -4%; JMJD2A Tudor: 22µM*; G9a inh: -3%; PI5P4K alpha inh: 1; BAZ2B block: inconclusive; L3MBTL1 block: -21%

What do the screens show for `COc1cc(C2C(C(=O)c3ccc(C)o3)=C(O)C(=O)N2CCN2CCOCC2)ccc1OCCC(C)C` (centres undefined)?
HP1b binding inh: 16%; JMJD2A Tudor: inconclusive; G9a inh: 32µM*; PI5P4K alpha inh: -4; BAZ2B block: -28%

How did Cc1ccc(-c2ccc(/C=C3\C(=O)ON=C3c3ccccc3)o2)c([N+](=O)[O-])c1 do in these assays?
HP1b binding inh: -55%; JMJD2A Tudor: 22µM*; G9a inh: 27%[0.501 µM]; BAZ2B block: 10µM*; L3MBTL1 block: -2%

Results for CCOc1cc(/C=C2\SC(N)=NC2=O)ccc1O ?
HP1b binding inh: 23%; JMJD2A Tudor: -7%; G9a inh: 56µM*; PI5P4K alpha inh: inconclusive; BAZ2B block: -11%; L3MBTL1 block: -13%

What do the screens show for `COc1cc2oc(=O)c(CC(=O)NCCc3ccccc3)c(C)c2cc1Cl`?
HP1b binding inh: 43%; JMJD2A Tudor: -12%; G9a inh: -4%[59 µM]; BAZ2B block: -9%

How did COc1ccc(C(=O)CCNc2ccc(F)cc2)cc1 do in these assays?
HP1b binding inh: 0%; JMJD2A Tudor: -14%; G9a inh: 20%; PI5P4K alpha inh: -18; BAZ2B block: -3%

What do the screens show for `Cc1ccc2oc(=O)c3cc(C(=O)N(Cc4ccccc4)C(C)C)sc3c2c1`?
HP1b binding inh: 64%; JMJD2A Tudor: 6%; G9a inh: 4%[59 µM]; BAZ2B block: 2%

What do the screens show for `COC(=O)c1cccc(NC(=O)c2nsc3ccccc23)c1`?
HP1b binding inh: 31%; JMJD2A Tudor: -2%; G9a inh: 4.5µM*; BAZ2B block: 19%

How did CN(C)c1ccc(C(=O)NNC(=O)C23CC4CC(CC(C4)C2)C3)cc1 do in these assays?
HP1b binding inh: 26%; JMJD2A Tudor: -12%; PI5P4K alpha inh: 3; L3MBTL1 block: -2%

Results for CCCC[C@@H]1CCCO[C@@](C(=O)NCc2ccc(C)o2)(C(F)(F)F)C1 ?
HP1b binding inh: 38%; JMJD2A Tudor: -1%; PI5P4K alpha inh: -54*
